In PubChem BioAssay AID739 (SRMLSC, 2007):
The campaign covered roughly 98,000 compounds. About 880 (0.9%) were called active. This is one part of a sample in which actives are shown more often than they occur. Unmarked numbers belong to inactive results. No stated cut-off is given here; in the data, active means inhibition above about 30%; inactive means the rest.

Test: phenotypic screen on post-Golgi transport, primary screen (AID 739);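 further: yeast cells grown in 1536-well plates; yeast grown about 18 h at 30C before absorbance read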
Details: post-Golgi transport phenotypic cell assay; at 10 µM; active compounds read high

Compound | inhibition
O=C(Nc1ccccc1)OCc1cc(-c2ccc(Cl)cc2)on1 | -5.71%
N#Cc1nc(Cc2ccccc2)oc1NCCc1ccccc1 | 18.8%
COC(=O)c1cc(NC(=O)C2C3C=CC(C3)C2C(=O)O)cc(C(=O)OC)c1 (configuration not stated) | 2.17%
COc1ccc(C2=NO[C@@H]3C(=O)N(Cc4ccccc4)C(=O)[C@H]23)cc1OC | 6.43%
Cc1nnc(NC(=O)Nc2ccc(Cl)c(Cl)c2)s1 | 5.16%
CC(C)c1ccc(NC(=O)CCN2C(=O)c3ccc([N+](=O)[O-])cc3C2=O)cc1 | -0.5%
NC(=O)N1CCCC1C(=O)Nc1ccc(Cl)c(Cl)c1 (configuration not stated) | -3.91%
CCCOn1c(-n2nc(C)cc2C)nc2ccccc2c1=O | 2.91%
Cc1noc(/C=C/c2ccco2)c1S(=O)(=O)N1CCC(C(=O)N2CCc3ccccc32)CC1 | -4.89%
CC(=O)Nc1cc(C(=O)O)ccc1S(=O)(=O)c1ccc(Cl)cc1 | -1.65%
CCOc1ccc(-c2c(C)n([O-])c3c([n+]2=O)CCCC3)cc1 | 0.66%
COCCNS(=O)(=O)c1cc(Br)ccc1OC | 8.12%
Cc1c(C=O)c2ccccn2c1C(=O)c1ccncc1 | -6.66%
CCC1(C)Cc2c(sc3nc(SC)nc(N)c23)CO1 (configuration not stated) | -2.83%
CCCc1cc(=O)[nH]c(SCC(=O)c2cc(C)n(CCC)c2C)n1 | -4.22%
c1ccc(-c2[nH]ncc2-c2nc3ccccc3[nH]2)cc1 | 11%
Cc1cccc(C(=O)N2CCCN(C(=O)c3cccc(C)c3)CC2)c1 | 17.7%
CCCC(=O)N(CCc1ccccc1)Cc1nc2ccccc2c(=O)[nH]1 | -6.28%
COc1ccc(NC(=O)Nc2ccc3nc(C)c(C)nc3c2)cc1 | -7.69%
CCOC(=O)/C(=C\c1ccc([N+](=O)[O-])cc1)C(=O)c1cc(C(C)=O)c(Nc2ccccc2)s1 | 64.9% (active)
O=C(Nc1nnc(-c2ccc(Cl)cc2)o1)c1ccccc1Br | 78.2% (active)

Compound | inhibition
O=C(O)CCN=C1CCc2ccccc2N1 | 2.24%
CCc1c(C)sc(NC(=O)c2ccc(Br)o2)c1C(=O)OC | 2.81%
Cn1c(Cn2nnc3ccccc32)nnc1SCC(=O)c1ccccc1F | 11.5%
O=C(c1cccc(F)c1)N1CCC(O)(c2cccnc2)CC1 | 1.27%
CCOC(=O)N1CCN(c2c(NCCCN3CCCC(C)C3)c(=O)c2=O)CC1 (configuration not stated) | 7.09%
CC(=O)c1ccc(Cc2ncc(C(F)(F)F)cc2Cl)s1 | 6.38%
CCCCN=C1N/C(=C\c2ccco2)C(=O)N1c1ccccc1 | 1.56%
CC(C)C(NS(=O)(=O)c1cccs1)C(=O)Nc1nc(C(C)(C)C)cs1 (configuration not stated) | 7.03%
O=C1c2cccc3cc(Br)cc(c23)C(=O)N1Nc1ccccc1 | -2.04%
Cc1ccc(SC(=O)COc2ccc(C)c(C)c2)cc1 | 35.3% (active)
CSc1ncccc1C(=O)OCC(=O)N1CCOCC1 | 31.5% (active)
CCOc1ccc(-c2cn(S(=O)(=O)c3cccc4nsnc34)nc2N)cc1 | 46.9% (active)
Cc1cc(C)cc(OCC(=O)Nc2nc3ccc([N+](=O)[O-])cc3s2)c1 | -4.35%
CCOc1ccccc1Oc1cn[nH]c1-c1ccc(OC)cc1O | 80.9% (active)
COc1ccc(Br)cc1S(=O)(=O)N1CCN=C1C | 31.5% (active)
NC(=NC(=O)c1ccccc1)N1CCOCC1 | -0.16%
C=CCCC(=O)Nc1nc(C)c(-c2csc(Nc3ccc(Cl)cc3)n2)s1 | 12.8%
COc1ccc2c(c1)CCc1c(C(=O)Nc3c(C)n(C)n(-c4ccccc4)c3=O)noc1-2 | 3.19%
CC1=CC(C)(C)N(C(=O)CSc2nnc(-c3ccccc3)o2)c2ccc(C)cc21 | 101% (active)
O=C(CCS(=O)(=O)c1cccc2nsnc12)N1CCN(c2ccccc2F)CC1 | 6.04%
COc1ccc(CC(=O)Nc2ccc(-c3nnc(-c4ccc(C)cc4)o3)cc2)cc1 | 5.17%

Compound | inhibition
Cn1cc(S(=O)(=O)N2CCC(Cc3ccccc3)CC2)c(=O)n(C)c1=O | 7.01%
CC(=O)NNc1cc(=O)c2c(=O)n(C)c(=O)n(C)c2[nH]1 | 9.45%
Cc1c(CCO)c(=O)n(-c2ccccc2)n1S(=O)(=O)c1ccc(F)cc1 | -6.46%
Cc1ccc(C(=O)NNC(=O)OC(C)(C)C)c(Cl)c1 | -3.13%
Cc1nonc1NC(=O)c1ccccc1Br | -12.3%
COc1ccc(N2CCN(Cc3cc(=O)oc4ccc5ccccc5c34)CC2)cc1 | 14.4%
O=C(NC(Nc1nc2ccc([N+](=O)[O-])cc2s1)(C(F)(F)F)C(F)(F)F)c1ccccc1 | 102% (active)
CCCCCCC(=O)Nc1nc(C)c(-c2csc(Nc3cccc(OC)c3)n2)s1 | -3.09%
Cc1cc(-c2ccc(/C=N/n3cnnc3)o2)c([N+](=O)[O-])cc1C | 59.7% (active)
CCOC(=O)c1cc2c(ccn2C)n1CC(=O)N1CCC(C)CC1 | 1.25%
CC12c3ccccc3C(c3ccccc31)C1C(=O)N(Cc3cccnc3)C(=O)C12 (configuration not stated) | 2.75%
CC(CCc1ccccc1)NC(=O)c1ccc(Br)o1 (configuration not stated) | 2.83%
O=C(COc1ccc(Br)cc1F)NC1CCN(Cc2ccccc2)CC1 | 95.3% (active)
c1ccc2c(CSCc3nc4ccccc4[nH]3)cccc2c1 | 4.1%
O=C1C=C(c2ccc(Cl)cc2)C(=O)N1Nc1ccccc1 | 106% (active)
Fc1ccc(-n2c(Cc3ccccc3)nnc2SCc2nc(-c3ccc(Cl)cc3)no2)cc1 | -6.61%
O=C(CSCc1ccc(Cl)cc1)N1CCCCC1 | -4.56%
CN(Cc1nc2ccccc2c(=O)[nH]1)Cc1cc(=O)oc2ccc3ccccc3c12 | 39.3% (active)
Cn1c(-c2sc3cc(C(F)(F)F)cnc3c2-c2ccccc2)n[nH]c1=S | -3.98%
CCn1cc(C(=O)N2CCN(Cc3ccc4c(c3)OCO4)CC2)c2cc(OC)c(OC)cc2c1=O | -1.13%
